# Data from PMC7862700, “An all-to-all approach to the identification of sequence-specific readers for epigenetic DNA modifications on cytosine”.
# Key:
# Assay in all cases: DAPPL (digital affinity profiling via proximity ligation, sequencing); 10 mM Tris-HCl pH 7.5, 50 mM NaCl, 1 mM DTT, 4% glycerol, room temperature, 30 min; GST-TFs on glutathione beads, 16-mer random dsDNA library, 0.1% formaldehyde crosslink after washing; high values mean tight binding
# FLI1 = target: T1, FLI1 (Homo sapiens, UniProt Q01543 1-452); conditions: protein: recombinant; tags: N-terminal GST; dsDNA, one strand shown
# T1 sequence: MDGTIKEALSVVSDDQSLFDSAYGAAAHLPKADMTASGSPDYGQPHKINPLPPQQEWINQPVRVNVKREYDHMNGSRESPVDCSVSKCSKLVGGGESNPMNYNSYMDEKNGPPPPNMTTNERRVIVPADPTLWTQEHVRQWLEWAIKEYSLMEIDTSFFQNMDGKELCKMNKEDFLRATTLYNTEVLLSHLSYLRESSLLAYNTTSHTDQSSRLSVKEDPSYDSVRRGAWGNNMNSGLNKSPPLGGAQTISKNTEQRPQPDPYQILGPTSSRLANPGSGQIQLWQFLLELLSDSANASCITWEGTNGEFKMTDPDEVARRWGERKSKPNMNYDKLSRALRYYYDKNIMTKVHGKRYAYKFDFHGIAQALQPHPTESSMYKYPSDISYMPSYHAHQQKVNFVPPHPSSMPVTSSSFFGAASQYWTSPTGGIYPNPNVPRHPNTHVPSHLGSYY
# Procedure, shortened: (§1)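 The binding signal reported is, for every hexamer, its read frequency for a factor over its read frequency for the tag-only sample. Reads came from pools of yeast-expressed, GST-fused human transcription factors on glutathione beads, barcoded with DNA and mixed with that sample, which were incubated with 200 nmole of a random double-stranded 16-mer DNA library in Tris/NaCl/DTT/glycerol buffer at room temperature for 30 min. After washing, the pools were crosslinked with 0.1% formaldehyde, proximity-ligated with BsaI/T4 ligase for 1 h at 37 °C, PCR-amplified and sequenced on an Illumina NextSeq500.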
# ELK1 = target: T2, ELK1 (Homo sapiens, UniProt P19419 1-428); conditions: protein: recombinant; tags: N-terminal GST; dsDNA, one strand shown
# T2 sequence: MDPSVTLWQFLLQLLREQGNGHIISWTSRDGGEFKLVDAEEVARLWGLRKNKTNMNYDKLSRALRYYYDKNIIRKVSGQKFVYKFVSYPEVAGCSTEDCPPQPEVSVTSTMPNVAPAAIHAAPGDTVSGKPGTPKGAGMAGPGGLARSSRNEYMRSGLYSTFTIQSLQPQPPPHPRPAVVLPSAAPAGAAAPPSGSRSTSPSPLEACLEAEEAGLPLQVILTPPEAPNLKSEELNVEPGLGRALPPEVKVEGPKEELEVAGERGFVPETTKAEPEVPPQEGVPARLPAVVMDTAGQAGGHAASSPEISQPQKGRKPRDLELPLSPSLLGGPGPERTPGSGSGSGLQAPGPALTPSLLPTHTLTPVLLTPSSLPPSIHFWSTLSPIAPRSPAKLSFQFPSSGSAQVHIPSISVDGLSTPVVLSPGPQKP
# Procedure, shortened: as §1
# GABPA = target: T3, GABPA (Homo sapiens, UniProt Q06546 1-454); conditions: protein: recombinant; tags: N-terminal GST; dsDNA, one strand shown
# T3 sequence: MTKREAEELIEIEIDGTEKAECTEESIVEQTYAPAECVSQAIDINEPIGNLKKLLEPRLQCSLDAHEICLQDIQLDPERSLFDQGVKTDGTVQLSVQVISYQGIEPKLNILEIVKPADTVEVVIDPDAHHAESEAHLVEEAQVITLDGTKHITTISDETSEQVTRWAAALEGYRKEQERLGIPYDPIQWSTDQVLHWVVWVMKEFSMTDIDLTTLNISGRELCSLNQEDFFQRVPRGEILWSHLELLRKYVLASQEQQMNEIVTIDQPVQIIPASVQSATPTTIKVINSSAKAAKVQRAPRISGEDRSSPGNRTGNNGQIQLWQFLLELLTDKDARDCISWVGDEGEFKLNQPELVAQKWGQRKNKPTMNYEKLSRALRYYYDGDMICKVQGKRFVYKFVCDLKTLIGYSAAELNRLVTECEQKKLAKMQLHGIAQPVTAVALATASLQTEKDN
# Procedure, shortened: as §1
# ERG = target: T4, ERG (Homo sapiens, UniProt P11308 1-479); conditions: protein: recombinant; tags: N-terminal GST; dsDNA, one strand shown
# T4 sequence: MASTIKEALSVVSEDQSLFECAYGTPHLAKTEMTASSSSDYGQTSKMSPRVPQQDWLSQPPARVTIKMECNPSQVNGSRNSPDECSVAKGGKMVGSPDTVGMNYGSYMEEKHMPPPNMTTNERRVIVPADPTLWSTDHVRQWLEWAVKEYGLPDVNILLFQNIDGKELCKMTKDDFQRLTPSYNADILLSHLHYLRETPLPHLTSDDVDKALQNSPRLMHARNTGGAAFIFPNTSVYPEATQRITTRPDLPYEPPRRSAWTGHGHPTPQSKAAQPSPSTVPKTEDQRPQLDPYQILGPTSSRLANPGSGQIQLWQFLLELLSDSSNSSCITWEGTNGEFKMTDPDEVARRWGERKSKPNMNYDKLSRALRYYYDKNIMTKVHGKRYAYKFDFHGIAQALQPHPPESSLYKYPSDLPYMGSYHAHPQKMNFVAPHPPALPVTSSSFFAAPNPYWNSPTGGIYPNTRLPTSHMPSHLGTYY
# Procedure, shortened: as §1
# ELF1 = ELF1 (Homo sapiens, UniProt P32519 1-619); conditions: protein: recombinant; tags: N-terminal GST; dsDNA, one strand shown
# Procedure, shortened: as §1
# EHF = target: T5, EHF (Homo sapiens, UniProt Q9NZC4 1-300); conditions: protein: recombinant; tags: N-terminal GST; dsDNA, one strand shown
# T5 sequence: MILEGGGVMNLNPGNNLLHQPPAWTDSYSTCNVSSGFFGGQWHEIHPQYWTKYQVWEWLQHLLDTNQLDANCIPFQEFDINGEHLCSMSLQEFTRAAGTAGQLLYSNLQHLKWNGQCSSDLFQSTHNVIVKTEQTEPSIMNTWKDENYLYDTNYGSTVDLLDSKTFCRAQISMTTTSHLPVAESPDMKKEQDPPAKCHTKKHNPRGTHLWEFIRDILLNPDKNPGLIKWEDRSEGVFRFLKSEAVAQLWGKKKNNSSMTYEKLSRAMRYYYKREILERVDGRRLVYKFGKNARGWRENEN
# Procedure, shortened: as §1
# SPI1 = SPI1 (Homo sapiens, UniProt P17947 1-270); conditions: protein: recombinant; tags: N-terminal GST; dsDNA, one strand shown
# Procedure, shortened: as §1
# SPIB = SPIB (Homo sapiens, UniProt Q01892 1-262); conditions: protein: recombinant; tags: N-terminal GST; dsDNA, one strand shown
# Procedure, shortened: as §1
# ELK3 = target: T6, ELK3 (Homo sapiens, UniProt P41970 1-407); conditions: protein: recombinant; tags: N-terminal GST; dsDNA, one strand shown
# T6 sequence: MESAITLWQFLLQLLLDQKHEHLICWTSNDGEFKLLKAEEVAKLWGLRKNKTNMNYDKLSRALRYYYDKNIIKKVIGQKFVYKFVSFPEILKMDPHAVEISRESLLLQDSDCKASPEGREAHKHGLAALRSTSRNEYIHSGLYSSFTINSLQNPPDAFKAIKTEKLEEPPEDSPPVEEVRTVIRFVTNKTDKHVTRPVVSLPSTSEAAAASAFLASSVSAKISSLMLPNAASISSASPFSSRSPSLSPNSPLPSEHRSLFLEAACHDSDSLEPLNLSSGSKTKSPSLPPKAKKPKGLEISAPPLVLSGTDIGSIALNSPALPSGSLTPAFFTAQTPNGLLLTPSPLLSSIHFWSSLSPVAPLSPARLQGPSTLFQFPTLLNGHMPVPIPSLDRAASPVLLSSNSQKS
# Procedure, shortened: as §1
# FEV = target: T7, FEV (Homo sapiens, UniProt Q99581 1-238); conditions: protein: recombinant; tags: N-terminal GST; dsDNA, one strand shown
# T7 sequence: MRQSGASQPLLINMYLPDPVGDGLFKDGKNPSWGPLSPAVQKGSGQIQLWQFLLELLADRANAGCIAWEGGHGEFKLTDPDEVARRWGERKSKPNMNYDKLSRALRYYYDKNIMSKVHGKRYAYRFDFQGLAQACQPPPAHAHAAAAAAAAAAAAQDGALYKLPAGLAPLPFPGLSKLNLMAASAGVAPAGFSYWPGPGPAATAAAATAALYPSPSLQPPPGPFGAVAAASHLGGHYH
# Procedure, shortened: as §1
# ETV5 = ETV5 (Homo sapiens, UniProt P41161 1-510); conditions: protein: recombinant; tags: N-terminal GST; dsDNA, one strand shown
# Procedure, shortened: as §1
# HSF1 = HSF1 (Homo sapiens, UniProt Q00613 1-529); conditions: protein: recombinant; tags: N-terminal GST; chain copies: 3; dsDNA, one strand shown
# Procedure, shortened: as §1
# SPIC = target: T8, SPIC (Homo sapiens, UniProt Q8N5J4 1-248); conditions: protein: recombinant; tags: N-terminal GST; dsDNA, one strand shown
# T8 sequence: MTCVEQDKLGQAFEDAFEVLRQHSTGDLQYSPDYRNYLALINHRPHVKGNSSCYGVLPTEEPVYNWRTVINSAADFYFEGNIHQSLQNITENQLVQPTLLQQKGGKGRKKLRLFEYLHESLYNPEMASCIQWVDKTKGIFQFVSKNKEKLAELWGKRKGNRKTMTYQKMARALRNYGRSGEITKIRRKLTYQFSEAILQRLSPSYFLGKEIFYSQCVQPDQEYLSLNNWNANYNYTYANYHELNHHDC
# Procedure, shortened: as §1
# ELF4 = ELF4 (Homo sapiens, UniProt Q99607 1-663); conditions: protein: recombinant; tags: N-terminal GST; dsDNA, one strand shown
# Procedure, shortened: as §1
# ELK4 = target: T9, ELK4 (Homo sapiens, UniProt P28324-2 1-405); conditions: protein: recombinant; tags: N-terminal GST; dsDNA, one strand shown
# T9 sequence: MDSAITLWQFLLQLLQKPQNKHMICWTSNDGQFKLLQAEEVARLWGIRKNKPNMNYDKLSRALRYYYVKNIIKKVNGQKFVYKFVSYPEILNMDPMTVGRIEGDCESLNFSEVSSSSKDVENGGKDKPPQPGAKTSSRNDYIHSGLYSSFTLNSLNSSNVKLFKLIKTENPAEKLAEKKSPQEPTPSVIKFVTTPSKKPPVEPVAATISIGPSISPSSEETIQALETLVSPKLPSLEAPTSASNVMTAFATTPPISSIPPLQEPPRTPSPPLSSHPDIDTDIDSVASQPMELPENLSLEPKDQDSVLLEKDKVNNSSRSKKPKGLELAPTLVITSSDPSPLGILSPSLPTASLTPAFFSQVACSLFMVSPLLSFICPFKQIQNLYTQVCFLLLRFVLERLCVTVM
# Procedure, shortened: as §1
# ETV2 = target: T10, ETV2 (Homo sapiens, UniProt O00321 1-342); conditions: protein: recombinant; tags: N-terminal GST; dsDNA, one strand shown
# T10 sequence: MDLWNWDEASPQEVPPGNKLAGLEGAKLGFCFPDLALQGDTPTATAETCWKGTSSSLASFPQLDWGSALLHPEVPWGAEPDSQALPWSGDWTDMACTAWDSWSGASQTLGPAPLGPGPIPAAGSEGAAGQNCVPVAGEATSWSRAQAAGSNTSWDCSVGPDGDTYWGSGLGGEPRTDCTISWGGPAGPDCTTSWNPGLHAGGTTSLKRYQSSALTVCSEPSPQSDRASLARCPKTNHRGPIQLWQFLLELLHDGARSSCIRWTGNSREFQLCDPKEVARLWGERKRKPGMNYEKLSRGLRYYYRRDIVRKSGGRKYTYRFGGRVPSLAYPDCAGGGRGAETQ
# Procedure, shortened: as §1
# ELF3 = target: T11, ELF3 (Homo sapiens, UniProt P78545 1-371); conditions: protein: recombinant; tags: N-terminal GST; dsDNA, one strand shown
# T11 sequence: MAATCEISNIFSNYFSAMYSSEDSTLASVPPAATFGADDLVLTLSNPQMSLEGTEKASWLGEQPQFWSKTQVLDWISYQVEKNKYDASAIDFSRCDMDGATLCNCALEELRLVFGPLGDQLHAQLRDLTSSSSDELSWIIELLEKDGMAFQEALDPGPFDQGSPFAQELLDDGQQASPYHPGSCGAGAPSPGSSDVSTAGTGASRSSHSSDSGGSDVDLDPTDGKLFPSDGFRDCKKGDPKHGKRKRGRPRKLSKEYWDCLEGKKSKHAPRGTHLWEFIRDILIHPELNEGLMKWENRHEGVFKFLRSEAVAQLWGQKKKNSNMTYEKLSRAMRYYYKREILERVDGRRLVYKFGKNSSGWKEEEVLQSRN
# Procedure, shortened: as §1
# CRX = CRX (Homo sapiens, UniProt O43186 1-299); conditions: protein: recombinant; tags: N-terminal GST; dsDNA, one strand shown
# Procedure, shortened: as §1
# Sequence of ELF4 (Q99607 whole entry): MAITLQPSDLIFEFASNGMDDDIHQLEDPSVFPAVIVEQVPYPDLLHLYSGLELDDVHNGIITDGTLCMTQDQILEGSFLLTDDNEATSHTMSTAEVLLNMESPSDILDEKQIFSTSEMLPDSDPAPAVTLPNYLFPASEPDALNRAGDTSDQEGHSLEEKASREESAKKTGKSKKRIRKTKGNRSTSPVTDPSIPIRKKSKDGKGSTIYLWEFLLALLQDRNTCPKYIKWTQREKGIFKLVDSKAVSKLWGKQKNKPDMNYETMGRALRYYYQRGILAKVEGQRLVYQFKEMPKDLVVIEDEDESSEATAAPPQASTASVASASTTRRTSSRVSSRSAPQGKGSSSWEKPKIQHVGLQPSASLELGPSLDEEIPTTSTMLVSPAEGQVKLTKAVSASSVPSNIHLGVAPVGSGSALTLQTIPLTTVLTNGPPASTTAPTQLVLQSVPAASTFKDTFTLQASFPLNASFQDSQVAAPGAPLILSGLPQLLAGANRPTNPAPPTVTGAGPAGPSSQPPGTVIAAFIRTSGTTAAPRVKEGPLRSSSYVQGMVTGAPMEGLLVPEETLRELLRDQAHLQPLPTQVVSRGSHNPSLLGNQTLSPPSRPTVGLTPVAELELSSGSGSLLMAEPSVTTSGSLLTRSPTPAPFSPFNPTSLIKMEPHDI
# Sequence of HSF1 (Q00613 whole entry): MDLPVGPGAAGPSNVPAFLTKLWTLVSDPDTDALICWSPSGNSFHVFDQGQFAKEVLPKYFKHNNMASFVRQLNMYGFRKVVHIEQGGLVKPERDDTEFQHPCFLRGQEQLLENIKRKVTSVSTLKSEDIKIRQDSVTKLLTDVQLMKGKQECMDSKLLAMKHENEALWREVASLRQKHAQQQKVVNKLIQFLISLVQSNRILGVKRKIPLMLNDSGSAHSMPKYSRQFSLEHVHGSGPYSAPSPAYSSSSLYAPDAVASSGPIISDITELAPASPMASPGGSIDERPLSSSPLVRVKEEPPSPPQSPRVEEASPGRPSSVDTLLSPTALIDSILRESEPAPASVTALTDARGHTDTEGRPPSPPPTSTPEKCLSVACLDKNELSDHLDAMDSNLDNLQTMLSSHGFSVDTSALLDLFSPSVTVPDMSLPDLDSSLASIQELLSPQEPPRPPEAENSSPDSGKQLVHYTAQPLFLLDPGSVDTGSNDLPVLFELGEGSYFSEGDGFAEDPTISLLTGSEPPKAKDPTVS
# Sequence of ELF1 (P32519 whole entry): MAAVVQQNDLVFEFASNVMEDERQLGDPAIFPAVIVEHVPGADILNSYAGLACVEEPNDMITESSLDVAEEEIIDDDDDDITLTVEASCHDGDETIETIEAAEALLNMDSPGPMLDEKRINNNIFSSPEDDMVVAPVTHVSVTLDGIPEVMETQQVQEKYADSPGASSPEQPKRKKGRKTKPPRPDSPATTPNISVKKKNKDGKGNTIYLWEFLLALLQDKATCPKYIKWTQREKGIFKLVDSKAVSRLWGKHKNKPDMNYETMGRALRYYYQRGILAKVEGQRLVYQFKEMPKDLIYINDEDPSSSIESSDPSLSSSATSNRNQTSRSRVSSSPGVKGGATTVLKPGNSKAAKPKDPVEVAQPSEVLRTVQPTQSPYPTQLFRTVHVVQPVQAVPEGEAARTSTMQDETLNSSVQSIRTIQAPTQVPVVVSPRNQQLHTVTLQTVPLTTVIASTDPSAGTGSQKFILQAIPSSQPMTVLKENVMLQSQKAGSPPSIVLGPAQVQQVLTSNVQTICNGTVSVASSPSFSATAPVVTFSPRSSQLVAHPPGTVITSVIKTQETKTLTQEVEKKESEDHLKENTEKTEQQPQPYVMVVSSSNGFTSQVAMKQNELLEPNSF
# Sequence of SPIB (Q01892 whole entry): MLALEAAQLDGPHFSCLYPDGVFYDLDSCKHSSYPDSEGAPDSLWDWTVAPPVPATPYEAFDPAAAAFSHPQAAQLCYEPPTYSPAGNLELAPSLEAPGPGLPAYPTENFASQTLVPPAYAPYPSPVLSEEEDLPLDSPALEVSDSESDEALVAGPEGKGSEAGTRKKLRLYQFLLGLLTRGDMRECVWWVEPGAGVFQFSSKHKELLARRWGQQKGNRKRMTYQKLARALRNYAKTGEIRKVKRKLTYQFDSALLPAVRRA
# Sequence of CRX (O43186 whole entry): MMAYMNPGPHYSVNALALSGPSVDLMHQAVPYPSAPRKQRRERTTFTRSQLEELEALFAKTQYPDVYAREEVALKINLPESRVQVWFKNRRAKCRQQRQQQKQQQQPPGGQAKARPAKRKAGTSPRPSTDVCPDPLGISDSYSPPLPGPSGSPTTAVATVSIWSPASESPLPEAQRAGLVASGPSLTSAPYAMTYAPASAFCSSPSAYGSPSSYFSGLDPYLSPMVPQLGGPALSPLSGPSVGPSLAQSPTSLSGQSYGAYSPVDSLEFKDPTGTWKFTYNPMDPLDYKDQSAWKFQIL
# Sequence of ETV5 (P41161 whole entry): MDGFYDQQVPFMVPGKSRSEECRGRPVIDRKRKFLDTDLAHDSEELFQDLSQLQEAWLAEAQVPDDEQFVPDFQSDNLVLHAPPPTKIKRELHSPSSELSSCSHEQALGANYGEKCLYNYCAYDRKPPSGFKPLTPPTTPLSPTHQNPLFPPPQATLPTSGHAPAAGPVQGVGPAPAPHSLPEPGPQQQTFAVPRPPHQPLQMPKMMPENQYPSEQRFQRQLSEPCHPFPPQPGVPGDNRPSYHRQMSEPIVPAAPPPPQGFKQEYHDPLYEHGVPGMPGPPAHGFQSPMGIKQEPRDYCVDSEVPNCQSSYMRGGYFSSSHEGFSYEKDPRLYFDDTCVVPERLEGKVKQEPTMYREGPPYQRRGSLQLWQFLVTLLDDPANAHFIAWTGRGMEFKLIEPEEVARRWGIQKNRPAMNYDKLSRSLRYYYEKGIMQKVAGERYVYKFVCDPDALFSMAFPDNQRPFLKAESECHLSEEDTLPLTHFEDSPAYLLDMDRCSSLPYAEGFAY
sequence,measurement,setting,value
TGATAT,binding signal,FLI1,"1.13 fold enrichment (6-mer frequency, TF over GST control)"
same,binding signal,ELK1,"1.11 fold enrichment (6-mer frequency, TF over GST control)"
same,binding signal,GABPA,"1.15 fold enrichment (6-mer frequency, TF over GST control)"
same,binding signal,ERG,"1.12 fold enrichment (6-mer frequency, TF over GST control)"
same,binding signal,ELF1,"1.11 fold enrichment (6-mer frequency, TF over GST control)"
same,binding signal,EHF,"1.08 fold enrichment (6-mer frequency, TF over GST control)"
same,binding signal,SPI1,"1.08 fold enrichment (6-mer frequency, TF over GST control)"
same,binding signal,SPIB,"1.05 fold enrichment (6-mer frequency, TF over GST control)"
same,binding signal,ELK3,"1 fold enrichment (6-mer frequency, TF over GST control)"
same,binding signal,FEV,"1.07 fold enrichment (6-mer frequency, TF over GST control)"
same,binding signal,ETV5,"1.1 fold enrichment (6-mer frequency, TF over GST control)"
same,binding signal,HSF1,"1.01 fold enrichment (6-mer frequency, TF over GST control)"
same,binding signal,SPIC,"1.05 fold enrichment (6-mer frequency, TF over GST control)"
same,binding signal,ELF4,"1.12 fold enrichment (6-mer frequency, TF over GST control)"
same,binding signal,ELK4,"1.14 fold enrichment (6-mer frequency, TF over GST control)"
same,binding signal,ETV2,"1.21 fold enrichment (6-mer frequency, TF over GST control)"
same,binding signal,ELF3,"1.04 fold enrichment (6-mer frequency, TF over GST control)"
same,binding signal,CRX,"1.08 fold enrichment (6-mer frequency, TF over GST control)"
